Source: PubChem BioAssay (Tox21)
Records with an inconclusive call do not appear. Entries that show only a call come without a potency. Activity calls are given as the source filed them. Calls follow the shape of the dose curve; as a rule, active = well fitted activation curve with a large enough effect in the repeat runs; inconclusive = weak or mixed curves; inactive = no such curve, though single readings can be large or run the other way.

biological target: Aryl hydrocarbon receptor (Homo sapiens) (UniProt P35869); assay: qHTS assay to identify small molecule that activate the aryl hydrocarbon receptor (AhR) signaling pathway (AID 743085); conditions: HepG2 AhR-luc (HG2L7.5c1), luciferase, 24 h; series mostly up to 70.3 µM; also: nearly all actives have a fitted effect of over 15% in size;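 as to activation: HG2L7.5c1 human HepG2 liver cells with stably integrated DRE-driven firefly reporter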
Sequence (P35869 whole entry, looked up): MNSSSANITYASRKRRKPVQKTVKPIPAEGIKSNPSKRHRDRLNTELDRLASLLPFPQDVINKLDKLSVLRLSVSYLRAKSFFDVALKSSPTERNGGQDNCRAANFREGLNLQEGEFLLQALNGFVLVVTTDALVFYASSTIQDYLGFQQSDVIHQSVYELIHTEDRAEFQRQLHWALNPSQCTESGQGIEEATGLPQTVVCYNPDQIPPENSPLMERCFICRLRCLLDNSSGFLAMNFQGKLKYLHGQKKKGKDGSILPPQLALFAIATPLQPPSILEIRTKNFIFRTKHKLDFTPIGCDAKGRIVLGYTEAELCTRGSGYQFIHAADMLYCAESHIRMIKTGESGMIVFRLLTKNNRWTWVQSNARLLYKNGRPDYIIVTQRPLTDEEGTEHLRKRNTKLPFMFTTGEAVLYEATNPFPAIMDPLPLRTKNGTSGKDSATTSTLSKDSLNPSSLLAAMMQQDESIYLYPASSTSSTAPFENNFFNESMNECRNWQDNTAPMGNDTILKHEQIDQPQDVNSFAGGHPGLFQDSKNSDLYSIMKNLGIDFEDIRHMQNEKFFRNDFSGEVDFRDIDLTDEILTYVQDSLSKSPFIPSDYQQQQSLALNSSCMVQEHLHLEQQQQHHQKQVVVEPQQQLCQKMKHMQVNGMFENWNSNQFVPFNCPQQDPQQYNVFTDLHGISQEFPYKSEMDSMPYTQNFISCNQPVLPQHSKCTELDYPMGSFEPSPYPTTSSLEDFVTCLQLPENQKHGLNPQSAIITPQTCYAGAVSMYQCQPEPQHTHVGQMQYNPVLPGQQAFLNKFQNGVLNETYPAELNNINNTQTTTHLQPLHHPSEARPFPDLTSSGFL
Description: U.S. Tox21 Program National Center for Advancing Translational Sciences [NCATS] NIH Chemical Genomics Center [NCGC] U.S. Environmental Protection Agency [EPA] National Institutes of Environmental Health Sciences [NIEHS] National Toxicology Program [NTP] U.S. Food and Drug Administration [FDA] Tox21 Assay overview: The Aryl hydrocarbon Receptor (AhR), a member of the family of basic helix-loop-helix transcription factors, is crucial to adaptive responses to environmental changes. AhR mediates cellular responses to environmental pollutants such as aromatic hydrocarbons through induction of phase I and II enzymes but also interacts with other nuclear receptor signaling pathways. A cell based HepG2-AhR-luc assay (HG2L7.5c1 cell line, developed by Dr. Michael S. Denison, University of California at Davis, was used to assess the activation of AhR. HepG2 (human hepatocellular carcinoma) cells were stably transfected with an Ah receptor-responsive firefly luciferase reporter gene plasmid containing 20 dioxin responsive elements and luciferase reporter gene. Increased luciferase activity can be used to identify the compounds that induce AhR activation.
Tox21 Assay Protocol Summary: 4000 cells in 5 uL/well were dispensed into white wall/solid bottom 1536-well plates using a Multidrop Combi (Thermo Fisher Scientific Inc., Waltham, MA) dispenser. After the assay plates were incubated at 37C for 5 h, 23 nL of compound or DMSO vehicle was transferred to the assay plates by a pintool station (Kalypsys, San Diego, CA). The plates were incubated at 37C for 24 hr. After 1 ul/well of CellTiter-Fluor reagent (Promega, Madison, WI) was added into the assay plates using a Flying Reagent Dispenser (FRD) (Aurora Discovery, CA), the assay plates were incubated at 37C for 30 min. The fluorescence intensity in the plates was measured using a ViewLux plate reader (PerkinElmer, Shelton, CT), followed by the addition of 4 uL of ONE-Glo Luciferase Assay reagent (Promega) using an FRD (Aurora Discovery). After the assay plates were incubated at room temperature for 30 min, luminescence intensity was measured using a ViewLux plate reader (Perkin Elmer).
Potency is read from the fitted curve at half-maximal effect.

Row | SMILES | Potency
1 | CC(C)CC(O)CC(C)C | inactive
2 | CNCc1ccc(NC(=O)c2c[nH]c3c2C(=O)CCC3)cc1 | 1.54 µM (active)
3 | Nc1cccc2c(N)cccc12 | 19.3 µM (active)
4 | CCN(CC)C(=O)N1CCN(C)CC1 | inactive
5 | c1ccc(CNc2ncnc3c2ncn3C2CCCCO2)cc1 (stereo not given) | 8.63 µM (active)
6 | O=C(O)CCC(=O)OC[C@@H](NC(=O)C(Cl)Cl)[C@H](O)c1ccc([N+](=O)[O-])cc1 | inactive
7 | CCC(C)(C)C(=O)O | inactive
8 | CC(C)Cc1ccc(CC(=O)O)cc1 | inactive
9 | CC1=C2[C@@H]([C@H](C)CC[C@H]2/C=C(\C)C(=O)O)[C@H](O)C1 | inactive
10 | CCCCCCCC(=O)OCCCCCC | inactive
11 | CCCCCCOC(=O)CCCCC | inactive
12 | CC1C(C)(C)C2=C(C(=O)CCC2)C1(C)C (stereo not given) | inactive
13 | CCSC(=O)N(CC)CC | inactive
14 | O=C(C(=O)c1ccco1)c1ccco1 | inactive
15 | CC1CCC(C(C)CS)CC1S (stereo not given) | inactive
16 | Nc1ccc(F)cc1 | inactive
17 | COc1ccc(C(=O)NCc2ccc(OCCN(C)C)cc2)cc1OC | inactive
18 | O=C(/C=C/c1ccc([N+](=O)[O-])cc1)c1ccccc1 | inactive
19 | COC(CC(C)CCCC(C)(C)O)OC (stereo not given) | inactive
20 | CC12CC3CC(C)(C1)CC(N)(C3)C2 | inactive

Row | SMILES | Potency
21 | O=C1[C@@H]2[C@H]3CC[C@H](C3)[C@@H]2C(=O)N1CCCCN1CCN(c2ncccn2)CC1 | inactive
22 | O=c1[nH]c2cc(C(F)(F)F)c(N3CCOCC3)cc2n(CP(=O)(O)O)c1=O | inactive
23 | CN=C(N)NC(=O)Nc1c(C)cccc1C | inactive
24 | COc1cc(NCc2ccc3nc(N)nc(N)c3c2C)cc(OC)c1OC | 29.8 µM (active)
25 | CCN(Cc1cccc(S(=O)(=O)O)c1)c1ccc(C(=C2C=CC(=[N+](CC)Cc3cccc(S(=O)(=O)O)c3)C=C2)c2ccccc2S(=O)(=O)[O-])cc1 | inactive
26 | C1CCCCC1 | inactive
27 | CCCCCCC(O)CCOC(C)=O (stereo not given) | inactive
28 | Cc1c[nH]c2ccccc12 | inactive
29 | O=[N+]([O-])C1(Br)COCOC1 | inactive
30 | CC(=O)Oc1cccc(O)c1 | inactive
31 | NC(=O)c1ccccc1[N+](=O)[O-] | inactive
32 | O=C(O)c1ccc(O)cc1O | inactive
33 | CCN(CC)CCOC(=O)C(c1ccccc1)c1ccccc1 | inactive
34 | C/C(C=O)=C\c1ccccc1 | inactive
35 | Cc1cccc(C)c1NC(=O)c1cc(S(N)(=O)=O)c(Cl)cc1O | inactive
36 | CC(C)C(=O)OCCOc1ccccc1 | inactive
37 | CC(C)OC(=O)c1ccccc1C(=O)OC(C)C | inactive
38 | CNS(=O)(=O)c1cc(C(=O)N2CCC(CCN3C4CCC3CC(n3c(C)nc5ccccc53)C4)(c3cccc(F)c3)CC2)c(Cl)cc1F (stereo not given) | inactive
39 | CCCc1nc2c(C)cc(-c3nc4ccccc4n3C)cc2n1Cc1ccc(-c2ccccc2C(=O)O)cc1 | inactive
40 | CCCCCCCCCCCCCOS(=O)(=O)O | inactive
